Bioassay records from PubChem BioAssay.
In the library only some 19% were active in any assay of this set; here they are far more common.
LASV entry inh: blocks Lassa virus binding to or entry into cells; Lassa virus pseudotype entry inhibition, cell reporter; Potency, µM (series often up to 37.9 µM), inactives show at the highest dose activity change, negative = inhibition, hits mostly inhibitors; hit rate 1.2% among 300,000; calls by dose curve; tested in HEK293 cells; further: potency means the concentration at half of the fitted maximal effect; on the % scale 0 is the no-effect control and ±100 the full control effect; nearly all actives have a fitted effect of over 50% in size
Marburg entry inh: inhibitors of Marburg virus binding or cell entry | AID 540276 | hit rate 1.8% among 300,000 | Marburg virus pseudotyped entry inhibition, cell reporter | Potency, µM (doses to about 37.8 µM), inactives show top-dose activity change, negative = inhibition, usual class: inhibitors; calls by dose curve; tested in HEK293 cells; further: potency means the concentration at half of the fitted maximal effect; on the % scale 0 is the no-effect control and ±100 the full control effect
Shiga toxin inh: inhibitors of Shiga toxin in Vero cells; AID 2315; Vero cells, Shiga toxin protein synthesis inhibition reporter; hit rate 9.2% among 290,000; inhibition, % at 38.7 µM; in the data active means inhibition mostly above about 28%, no sharp cut-off; inactive means mostly below about 43%; further: 0% is about no effect
Pf growth 96h: inhibits malaria parasite growth, 96 h; AID 504834; hit rate 6.9% among 320,000; P. falciparum luciferase reporter growth, 96 h; Potency, µM (titrated, usually from 28.7 µM), without a hit: at the top dose activity change, negative = inhibition, usual class: inhibitors; further: potency means the concentration at half of the fitted maximal effect; on the % scale 0 is the no-effect control and ±100 the full control effect
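Readout is luminescence from an integrated firefly luciferase in P. falciparum. Red cells, 2% hematocrit and 0.05% parasitemia final, were cultured with compound through two parasite generations (96 hours) at 37 C, 5% CO2.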
CHX counter: counter-screen hit for Shiga toxin inhibitors, cycloheximide | cell reporter, cycloheximide protein synthesis inhibition counterscreen | max response, % | hit rate 12% among 300,000; in the data active means max response mostly above about 13%, no sharp cut-off; inactive means mostly below about 14%; further: read at 38.3 µM for the half of the compounds with a filed dose; 0% is about no effect
Pf growth 48h: P. falciparum growth inhibition at 48 hours (one generation). P. falciparum luciferase growth in erythrocytes, 48 h. Potency, µM (series often up to 28.7 µM), for the others: at the top dose activity change, negative = inhibition, usual class: inhibitors. hit rate 5.9% among 310,000; further: potency means the concentration at half of the fitted maximal effect; on the % scale 0 is the no-effect control and ±100 the full control effect
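Read-out is firefly luciferase luminescence from an integrated reporter in P. falciparum, so falling signal marks reduced parasite growth. Infected erythrocytes were at 2% hematocrit and 0.1% parasitemia (final) in Albumax-supplemented RPMI 1640.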
* hit, by the source's call; i = inactive; u = inconclusive; x = no result given; [ ] = dose if it differs, or a comment. Unless noted, the call rests on the fitted dose curve; in most records, active means well fitted inhibition curve with a large enough effect; inconclusive means small, poorly fitted or top-dose-only effect, or another doubt; inactive means no such curve, though single readings can be large or run the other way.

SMILES	LASV entry inh	Marburg entry inh	Shiga toxin inh	Pf growth 96h	CHX counter	Pf growth 48h
Cc1cccc(C)c1NC(=O)C(c1ccccc1)N1CCN(C(=O)c2ccco2)CC1 (centres undefined)	-8%	-25%	-13	x	-4	u
COC(=O)Cn1c(CCC(=O)O)ccc1-c1ccccc1	x	x	-7	8.3µM*	-7	x
CN(Cc1nccn1C)C(=O)c1cc(COc2cccc(C(F)(F)F)c2)on1	x	x	42*	9.3µM*	37*	-9%
CS(=O)(=O)N1CCC(Oc2ccccc2C(=O)NC2CCOC2)CC1 (centres undefined)	0%[46.1 µM]	2%[46.1 µM]	9	0%	2	-2%
C[n+]1ccccc1COc1ccc(C(C)(C)C)cc1	-21%	u	-10	0.37µM*	-3	u
Cc1ccc(S(=O)(=O)CCC(=O)c2cccc([N+](=O)[O-])c2)cc1	u	u	15	33%	7	6%
O=C(NCCCN1CCc2ccccc2C1)Nc1ccc(Br)cc1	8%	-14%	-9	u	23*	x
Cc1cccn2c(=O)c(C(=O)NC(C)c3ccccc3)c(O)nc12 (centres undefined)	x	1%[46.1 µM]	x	x	x	x
CCNC(=S)N1CCN(c2nc(-c3cccc(OC)c3)cs2)CC1	x	x	13	10µM*	-2	u
O=C1CC(c2cccc([N+](=O)[O-])c2)c2ccc3ccccc3c2N1 (centres undefined)	3%	-27%	-30	0%	-4	-24%
CC(=O)c1ccc(OCc2cc(C(=O)NCCc3ccc(Cl)cc3)no2)cc1	x	x	48*	-20%	19*	6%
COc1cccc(C(=O)C2CCCN(C(=O)CCC3=NNC(=O)CC3)C2)c1 (centres undefined)	x	x	46*	21%	16*	24%
COc1cc(C(=O)NCC(c2ccco2)S(=O)(=O)c2cccs2)cc(OC)c1OC (centres undefined)	-20%[46.1 µM]	x	x	x	x	x
COc1ccccc1N1CCN(C(=O)c2cccc(N3C(=O)NC4CC3(C)Oc3ccccc34)c2)CC1 (centres undefined)	-22%	u	-2	1%	0	12µM*
CC(C)(C)c1ccc(C(=O)N2CCC(C(=O)NCc3ccco3)CC2)cc1	-12%	-12%	14	8%	-2	u
Cc1cc(NC(=O)c2cccc(C(=O)Nc3cc(C)on3)n2)no1	10%	7%	12	-20%	-6	14%
Cc1occc1C(=O)Nc1ccc2c(c1)CCC2	-20%	3%	103*	25%	48*	112%
Clc1ccccc1Cc1noc(CN2CCN3CCCC3C2)n1 (centres undefined)	13%	6%	-6	2.9µM*	8	u
Cc1c(OCC(=O)NC2CC(C)(C)NC(C)(C)C2)ccc2c3c(c(=O)oc12)CCC3	x	x	13	u	2	u
COc1ccc(CNc2ccc3c(c2)ncn3C)cc1OC	-13%[46.1 µM]	u	-6	14%	-1	1%
Cc1cccc(NC(=S)NCc2cccs2)c1	-17%	-20%[46.1 µM]	10	25%	8	4%
NC(=O)[C@@H]1CCCN1Cc1nc(-c2ccccc2)no1	9%[46.1 µM]	8%[46.1 µM]	7	u	-1	22%
COc1ccc(/C=C2\SC(=S)N(CC(=O)NCCO)C2=O)cc1	-3%[46.1 µM]	9%	30	u	21*	32%
Cc1nnc(SCC(=O)Nc2ccc3c(c2)OCO3)o1	-4%	10%[46.1 µM]	11	13µM*	-3	7%
O=C(O)CNS(=O)(=O)c1ccc(C2CCCCC2)cc1	-6%	-4%[46.1 µM]	3	0.47µM*	0	4%[5.75 µM]
SMILES	LASV entry inh	Marburg entry inh	Shiga toxin inh	Pf growth 96h	CHX counter	Pf growth 48h
O=c1[nH]c2c(cc1CNCCN1CCOCC1)c(-c1cccc(F)c1)nn2-c1ccccc1	x	x	20	-6%	-1	2.1µM*
O=C(Nc1ccncc1)c1ccc(Br)cc1	x	x	45	-10%	10	u
CCOC(=O)c1cc(C(C)(C)C)oc1CNC(=O)c1c(C)oc2c1CCCC2	u	-26%[46.1 µM]	73*	u	23	15µM*
COc1ccc(S(=O)(=O)N2CCCCC2)cc1NC(=O)CSc1nccn1C	-1%	-21%[46.1 µM]	-4	38%[5.75 µM]	5	-12%
Cc1ccc(NC2CCCN(C(=O)CCC(=O)c3ccccc3)C2)cc1C (centres undefined)	x	x	19	0%	9	u
O=c1c2c3c(sc2n(CCN2CCCC2)c(=O)n1Cc1ccco1)CCCCC3	u	u	-21	4%	5	u
Cn1cnnc1SCc1ccc(C(=O)N=Nc2c(O)n(Cc3ccc(Cl)cc3)c3ccccc23)cc1	u	u	11	3.7µM*	-2	2.3µM*
CCCCOc1ccc(-c2ncc(C(=O)O)c(C)n2)cc1	u	-11%[46.1 µM]	99*	24%[5.75 µM]	28*	191%
CC(C)OC(=O)c1cc(NC(=S)Nc2ccc([N+](=O)[O-])cc2)cc(C(=O)OC(C)C)c1	u	14µM*	16	17%	10	u
O=C(CSc1nnc(-c2ccc(F)cc2)o1)Nc1ccc(S(=O)(=O)N2CCCCCC2)cc1	u	-15%	-19	-13%	-5	9.3µM*
CCOC(=O)c1c(S(=O)(=O)Nc2ccc(C)c(F)c2)c(C)n(C)c1C	x	x	1	9.3µM*	-1	12%
C=CCc1cccc(/C=N/c2nc3ccccc3n2CC)c1O	28%	1%	21	-14%	-1	9%
Cc1cc(NC(=O)c2cccnc2)ccc1NC(=O)c1cc2ccccc2o1	x	x	-4	-18%	2	-17%
Fc1ccc(-c2noc3ncnc(NCc4cccc(Cl)c4)c23)cc1	-27%[46.1 µM]	x	x	x	x	x
CCCCC1=CC2=CC(=O)C(C)(OC(=O)CC)C(=O)C2=CN1CCc1ccc(Br)cc1 (centres undefined)	x	x	-2	u	-4	9.3µM*
CCCCCCCCC(=O)NC(NC(=S)N1CCOCC1)C(Cl)(Cl)Cl (centres undefined)	u	u	18	u	1	u
COc1ccc(S(=O)(=O)n2c([N+](=O)[O-])cnc2C)cc1OC	-4%	-2%	4	-6%	-2	-3%
c1ccc(Oc2nc(-c3ccccn3)nc3ccccc23)cc1	u	u	35*	1.3µM*	36*	1.7µM*
C=CCn1c(CNS(=O)(=O)c2ccc(Cl)cc2)n[nH]c1=S	x	x	-4	1%	1	-28%
CCOC(=O)c1c(-c2ccc(C)o2)csc1NC(=O)CSc1nnc(C)s1	-27%	-16%	-7	169%	-1	12µM*
O=S(=O)(c1cccc(-c2cn3cc(Cl)ccc3n2)c1)N1CCOCC1	0%	u	7	x	-1	-20%
COc1cc(/C=N/NC(=O)c2nnn(-c3nonc3N)c2-c2cccs2)ccc1O	x	x	-10	-10%	1	-8%
CCCCOC(=O)Nc1ccc(N(C)C)cc1	u	u	116*	25%	80*	348%
CCC1CCCCN1CCCNC(=O)CCNC(=O)Cn1cnc2ccccc2c1=O (centres undefined)	-2%	-8%[46.1 µM]	-4	0%	-8	5%
CC1Cc2cc(-c3csc(N)n3)ccc2O1 (centres undefined)	u	u	36*	0%	26*	88%
